SMILES strings stand for the structures. Hit rate of the full screen: of about 68,000 compounds, about 2,700 (4%) showed an effect of 50% or more. The entries come from a sample that favours strong results as a whole.

For this assay, the system named is Plasmodium berghei. As to the kind of experiment: Screen against P. berghei liver stage (PbLuc), transformed with Luciferase, at 2uM. The class given is functional, HepG2. As to conditions: tested at 2 uM.
As to `CN(CCc1ccccn1)CCc1nccs1`, the INHIBITION came to 15.84%. As for `C[C@H]1CN(C(=O)c2cccc(F)c2Cl)CCN1S(C)(=O)=O`, the figure is -33.29%; as for `O=C(CC[C@@H]1CCCN2CCCC[C@H]12)NCCc1nc(O)cc(O)n1`, 51.77%; as for `Cc1cnc2c(S(=O)(=O)NCC3CCS(=O)(=O)C3)cccc2c1` (stereo not drawn), -84.03%. For `O=C(c1cccc(CNCC=Cc2ccccc2)c1)N1CCCC1`, the INHIBITION is 4.49%. As for `CC(C)c1noc(C(C)N2CCN(Cc3nnc(C4CC4)o3)CC2)n1` (stereo not drawn), the figure is 58.52%. As for `CC1CCCCN1CCNC(=O)c1ccn(-c2cccc(F)c2)n1` (stereo not drawn), the figure is 2.18%. As for `CN(C)C1(CNc2nccc(C3CCCC3)n2)CCOCC1`, the INHIBITION is listed as 1.1%.

For the molecule `c1ccc(Cc2noc(CN3CCOC(Cn4cccn4)C3)n2)cc1` (stereo not drawn), the INHIBITION was -0.6%. The same measure for `CCc1ncncc1C(=O)N1CCCC(n2nc(C)nc2C)C1` (stereo not drawn): -26.85%; for `O=C(NCCSc1ccccc1F)NCc1cccnc1`: 68.04%.

Take `Cc1csc(C(Cc2ccsc2)NC(=O)CN(C)Cc2ccccn2)n1` (stereo not drawn): the INHIBITION was 7.39%. As for `CCCc1nccn1-c1ccc(C(O)CN2CCOCC2)cc1` (stereo not drawn), the figure is 62%; as for `c1cnnc(N2CCCC2CNCc2cscn2)c1` (stereo not drawn), 4.19%; as for `CC(C)(C)C(=O)NCCC(=O)NC(C)(C)c1ccc2c(c1)OCCO2`, -93.39%. As for `CCc1nc(C)ncc1C(=O)N1CCCC(n2nc(C)nc2C)C1` (stereo not drawn), the figure is 36.92%.

With `O=C(Cc1cccs1)N1CCC2(CCCN(CC3CCOCC3)C2)C1` (stereo not drawn), the INHIBITION is 54.62%. The same measure for `O=C(NCc1ccc(OCC2CC2)nc1)C1COc2ccccc2O1` (stereo not drawn): 2.21%; for `Cc1cccc2c1cnn2CCCNC(=O)c1cnn(C)c1`: 2.66%; for `CSc1nccc(NCc2cc3n(n2)CCCN(C(=O)C2CCC2)C3)n1`: -36.65%.

For the molecule `CC(C)N1[C@@H](C(=O)NCC2CC2)C[C@@H]2CN(Cc3ccco3)C[C@@H]21`, the INHIBITION is listed as 28.2%. As for `CCOCCC(=O)N(Cc1ccncc1)C(C)CC` (stereo not drawn), the figure is -35.26%; as for `CN(C)CCNC(=O)c1ccccc1NC(=O)c1cc(Cl)ccc1Cl`, 13.39%; as for `Cc1cc(C(=O)NC(C)Cc2cccc(Cl)c2)n(C)n1` (stereo not drawn), -16.65%. The same measure for `CC(C)n1nc(CN2CCOCC2)c2c1CN(Cc1ccsc1)C2`: 72.91%; for `O[C@@H]1C[C@@H](c2nc(-c3ccc(F)cc3)no2)N(C2CCOCC2)C1`: 51.2%. As for `CC(C)CNC(=O)[C@H]1CCS(=O)(=O)[C@@H]2CN(Cc3ccc(Cl)cc3)C[C@H]12`, the figure is 8.13%. As for `Nc1nccnc1CC1CCCN(Cc2ccnc3ccccc23)C1` (stereo not drawn), the INHIBITION stood at 13.02%. As for `CC(C)c1nc(C2CCCN(C(=O)CCn3cncn3)C2)no1` (stereo not drawn), the figure is 64.16%; as for `COc1ccc(CCNC(=O)C2CCOC2)c(Cl)c1` (stereo not drawn), -7.69%. The same measure for `FC(F)(F)CCc1ncnn1-c1ccc2c(c1)OCO2`: 11.9%; for `COc1ccc(C[C@H]2CN(C(=O)c3ccncc3)CC[C@@H]2OC)cc1`: -9.66%.

Regarding `Cc1c(C2CCOC(C)(C)C2)nc(N)c(C#N)c1-c1ccc(O)cc1` (stereo not drawn), the INHIBITION is on record as -11.34%. As for `Cc1ccccc1C(CC(=O)NCC(N)=O)c1ccccc1` (stereo not drawn), the figure is 57.59%; as for `COc1ccc(-c2nccnc2C2CCN(C(C)=O)CC2)cc1`, -30.31%. Consider `Cc1cccc2c1ccn2CC(=O)NC[C@@H]1CCCN2CCCC[C@H]12`, for which the INHIBITION was found to be -7.52%. The same measure for `CCc1ccc(C(=O)N2CCN(CC(O)CC)CC2)o1` (stereo not drawn): 5.59%; for `O=C1NC2(CCN(Cc3cccnc3)CC2)CC1c1cccnc1` (stereo not drawn): -22.79%; for `Cc1cccc(C(=O)N2CCc3c(CN(C)C)nn(C)c3C2)n1`: -27.08%. The same measure for `CCC(O)CN1CCN(C(=O)CCSC)CC1` (stereo not drawn): -38.59%; for `Cn1ncc2c(=O)[nH]c(CN3CCCC3CC(C)(C)C)nc21` (stereo not drawn): 70.27%; for `CCn1ncc2c1CCCC2NCc1cc(Cl)c(OC)c(OC)c1` (stereo not drawn): 11.18%. As for `CNC(=O)N1CC[C@H]2N(C)CC[C@@]2(C(=O)Nc2ccccc2)CC1`, the figure is 62.13%. With `COc1ccc(C)cc1CN1CCN(Cc2nccn2C)CC1`, the INHIBITION is 50.61%. The same measure for `Cc1cc(F)ccc1NS(=O)(=O)c1cc2c(c(C(=O)O)c1)OCCO2`: -1.02%; for `CC(C)(C)c1nc(CN2CCOC(Cn3cncn3)C2)cs1` (stereo not drawn): -5.09%; for `CS(=O)(=O)CCC(=O)Nc1ccsc1`: 10.22%.

As to `CCS(=O)(=O)Cc1ccn(-c2cccc(F)c2)n1`, the INHIBITION worked out at 6.82%. Consider `CNc1cc2c(nn1)CCN(C(=O)c1cc(C)n(C3CC3)c1C)C2`, for which the INHIBITION is reported as 26.06%. For `CNC(=O)C1CCCCN1C(=O)c1sc(-c2ccc(C)o2)nc1C` (stereo not drawn), the INHIBITION was found to be 16.73%. As for `OC1(Cn2ccc3ncccc32)CCN(Cc2cc(F)cc(F)c2)CC1`, the INHIBITION was determined as 31.56%.

For `CN(C(=O)c1ccncc1)c1nnc(C2CCOC2)s1` (stereo not drawn), the INHIBITION is reported as 24.58%. As for `CCN1CCN(CC(C)(O)c2cccc(C(F)(F)F)c2)CC1` (stereo not drawn), the figure is 69.41%; as for `CN(C)C(=O)COCC1CN(Cc2ccsc2)Cc2nccn2C1` (stereo not drawn), 15.44%; as for `CCn1c(C)cc(C(=O)N2CCC(Nc3cccnn3)CC2)c1C`, 56.58%. The same measure for `Cc1cc(NC(=O)CN2CCCC2c2c(C)nn(C)c2C)on1` (stereo not drawn): 26.76%; for `CCc1nc2ccccc2n1C(CC)C(=O)N(C)Cc1noc(C)n1` (stereo not drawn): -0.85%. As for `COCc1cc(CC2(NCc3ccccc3Cl)COC2)no1`, the figure is 27.54%; as for `c1cnc(NC[C@@H]2CCC[C@@H]3CN(Cc4cccnc4)C[C@@H]32)nc1`, 7.08%; as for `Cn1cc(CN2CCCC(c3nc(O)cc(-c4cccs4)n3)C2)cn1` (stereo not drawn), 32.24%.

For `c1ccc(C[C@H]2CN(Cc3nccs3)CC[C@@H]2OCC2CC2)cc1`, the INHIBITION is given as 41.79%.

For the molecule `CNc1ncc(CN(C)C(=O)CCc2[nH]nc3c2CCCC3)cn1`, the INHIBITION came out at 50.57%. Consider `COc1c(CNC(c2ccccc2)c2ccc(F)cc2)c(C)nn1C` (stereo not drawn), for which the INHIBITION is listed as 13.67%. With `CCN(Cc1cccc2c1OCO2)C(=O)NCCOC`, the INHIBITION is 25.61%. For `COC(=O)c1cccc2nc([C@H]3CCN(Cc4ccccc4C)C3)oc12`, the INHIBITION is given as 33.14%. The same measure for `CN(CCC#N)C(=O)CSc1cc(F)ccc1F`: 6.82%. As for `CC(C)c1nnc2n1CC(CNC/C=C/c1ccccc1)CC2` (stereo not drawn), the figure is 4.8%.

As to `COc1ccc(N2CCC(N(C)C(=O)C(C)SC)CC2)cc1` (stereo not drawn), the INHIBITION is 27.5%. The same measure for `Cc1noc(C)c1CS(=O)(=O)CC(=O)NCCc1cccs1`: -49.96%; for `Cc1ncc(-c2ccnc(NCCO)n2)c(C2CCCCC2)n1`: -38.58%.

`CSCC(CCO)NC(=O)Nc1cccc(Br)c1C` (stereo not drawn): the INHIBITION is -29.43%. In the case of `CCC(CC)N(Cc1ccc2c(c1)OCO2)C(=O)c1ccc(=O)n(C)c1`, the INHIBITION is recorded as -55.13%.

In the case of `Cc1nn(Cc2ccc(C(=O)NCCCN3CCCC3=O)o2)c(C)c1Cl`, the INHIBITION was 26.37%.

These data come from ChEMBL document CHEMBL4513216, “Probing the Open Global Health Chemical Diversity Library for Multistage-Active Starting Points for Next-Generation Antimalarials” (ACS Infect Dis, 2020).
